From the supplement of paper PMC10849652
Of roughly 7,900 targets only a part is listed; those with a hit were picked by preference. About 0.6% of all pairs of compound and target were hits. A number with no mark means an inactive call.

What was measured:
Assay in all cases: log2 fold change, soluble protein after heating vs DMSO (PISA); higher = thermal stabilisation; K562 cells, 10 uM, 30 min; active = over 0.2 and 3.5 SD of the protein, either way, in both replicates (recomputed)
epoxomicin = compound: CC[C@H](C)[C@@H](C(=O)N[C@@H]([C@@H](C)O)C(=O)N[C@@H](CC(C)C)C(=O)[C@]1(CO1)C)NC(=O)[C@H]([C@@H](C)CC)N(C)C(=O)C [epoxomicin]
In short: (§1)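 Aliquots of K562 cells (2×10^6 cells/mL) treated with 10 μM compound for 30 min were heated for 3 min over 48°C-58°C. After pooling and extraction in PBS with 0.5% NP-40 at 4°C, soluble protein from a 21,000xg, 90 min spin was quantified by TMTpro 16plex LC-MS/MS with channel sums equalised. Thermal stability is expressed against control samples, from duplicates, as a log2 fold change.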

[1] = compound: CCn1cc(-c2ccnc3[nH]c(-c4cccc(CN(C)C)c4)cc23)c(-c2ccc(NC(=O)N(C)C)cc2)n1
In short: as §1

rosiglitazone = compound: CN(CCOC1=CC=C(C=C1)C[C@H]2C(=O)NC(=O)S2)C3=CC=CC=N3 (racemic) [rosiglitazone]
In short: as §1

[2] = compound: CN1CCC(CNc2ccc3ncc(-c4cccc(OC(F)(F)F)c4)n3n2)CC1
In short: as §1

[3] = compound: CC[C@@H]1C(=O)N(C)c2cnc(Nc3ccc(C(=O)NC4CCN(C)CC4)cc3OC)nc2N1C1CCCC1
In short: as §1

volasertib = compound: CC[C@@H]1C(=O)N(C)c2cnc(Nc3ccc(C(=O)N[C@H]4CC[C@H](N5CCN(CC6CC6)CC5)CC4)cc3OC)nc2N1C(C)C [volasertib]
In short: as §1

[4] = compound: CN(C)CC(=O)Nc1ccc2[nH]c(=O)c3ccccc3c2c1
In short: as §1

[5] = compound: CCn1c(C(=O)N(C2CC2)C2CC2)cc2c3c(ncn3C)c(Nc3cc(C)n(C)n3)nc21
In short: as §1

[6] = compound: CN1C2=C(C3=C1C(=O)N(N=C3)CC4=CC(=CC=C4)N)SC(=C2)S(=O)C
In short: as §1

[7] = compound: CC[C@H](C)N1C=C(C2=C(C=C(C=C21)C3=CN=C(C=C3)N4CCNCC4)C(=O)NCC5=C(C=C(NC5=O)C)C)C
In short: as §1

Target: ADD1 isoform 4 (UniProt P35611)
- log2 fold change (epoxomicin): -0.431
- log2 fold change [1]: -0.001
- log2 fold change (rosiglitazone): -0.077
- log2 fold change [2]: 0.086

Target: ALDH2 isoform 2 (UniProt P05091)
Sequence of UniProt P05091 (P05091 whole entry, looked up): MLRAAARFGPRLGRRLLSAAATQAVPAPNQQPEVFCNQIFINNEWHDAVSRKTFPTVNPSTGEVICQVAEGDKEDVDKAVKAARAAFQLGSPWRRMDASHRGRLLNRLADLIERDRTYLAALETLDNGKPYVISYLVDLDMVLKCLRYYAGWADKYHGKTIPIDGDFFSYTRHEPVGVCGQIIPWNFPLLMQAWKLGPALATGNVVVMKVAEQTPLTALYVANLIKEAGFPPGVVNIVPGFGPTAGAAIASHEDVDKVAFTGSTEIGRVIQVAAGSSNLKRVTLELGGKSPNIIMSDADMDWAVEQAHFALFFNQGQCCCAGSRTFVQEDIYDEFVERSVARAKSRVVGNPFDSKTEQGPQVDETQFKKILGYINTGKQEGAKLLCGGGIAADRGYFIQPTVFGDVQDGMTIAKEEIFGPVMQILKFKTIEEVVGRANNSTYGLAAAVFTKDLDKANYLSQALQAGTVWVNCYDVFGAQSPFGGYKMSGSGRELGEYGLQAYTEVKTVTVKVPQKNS
- log2 fold change [3]: 0.183
- log2 fold change (volasertib): 0.033
- log2 fold change (epoxomicin): -0.176
- log2 fold change [1]: -0.014
- log2 fold change [4]: -0.015
- log2 fold change (rosiglitazone): 0.19
- log2 fold change [2]: -0.072

Target: BAP18 isoform 3 (UniProt Q8IXM2)
- log2 fold change [5]: -0.028
- log2 fold change [1]: 0.028
- log2 fold change [2]: 0.2

Target: BDH2 (UniProt Q9BUT1)
- log2 fold change (volasertib): -0.126
- log2 fold change [5]: 0
- log2 fold change [1]: 0.005
- log2 fold change [4]: 0.367
- log2 fold change (rosiglitazone): 0.001
- log2 fold change [6]: -0.028
- log2 fold change [2]: -0.033

Target: ANGEL1 (UniProt Q9UNK9)
- log2 fold change [4]: 0.038
- log2 fold change (rosiglitazone): -0.008

Target: ACVR1 (UniProt Q04771)
- log2 fold change [3]: -0.104
- log2 fold change (volasertib): -0.2
- log2 fold change (epoxomicin): 0.16
- log2 fold change [5]: -0.036
- log2 fold change [1]: 0.065
- log2 fold change [4]: -0.095
- log2 fold change [6]: -0.111
- log2 fold change [2]: 0.925 (active)

Target: ADPRH (UniProt P54922)
- log2 fold change (volasertib): 0.108
- log2 fold change [7]: 0.036
- log2 fold change (epoxomicin): -0.04
- log2 fold change [5]: -0.067
- log2 fold change [1]: 0.097
- log2 fold change [4]: 0.1
- log2 fold change (rosiglitazone): 0.141
- log2 fold change [2]: -0.313

Target: AKNA (UniProt Q7Z591)
- log2 fold change (volasertib): 0.015
- log2 fold change [5]: 0.054

Target: AFDN isoform 1 (UniProt P55196)
- log2 fold change [3]: -0.019
- log2 fold change (epoxomicin): 0.064
- log2 fold change [5]: -0.104
- log2 fold change [1]: -0.075
- log2 fold change [4]: -0.069
- log2 fold change (rosiglitazone): 0.104
- log2 fold change [6]: 0.111
- log2 fold change [2]: 0.062

Target: AUNIP isoform 2 (UniProt Q9H7T9)
- log2 fold change (volasertib): -0.03
- log2 fold change [5]: 0.013
- log2 fold change [4]: -0.163
- log2 fold change [6]: -0.031

Target: ABCA4 (UniProt P78363)
Sequence of UniProt P78363 (P78363 whole entry, looked up): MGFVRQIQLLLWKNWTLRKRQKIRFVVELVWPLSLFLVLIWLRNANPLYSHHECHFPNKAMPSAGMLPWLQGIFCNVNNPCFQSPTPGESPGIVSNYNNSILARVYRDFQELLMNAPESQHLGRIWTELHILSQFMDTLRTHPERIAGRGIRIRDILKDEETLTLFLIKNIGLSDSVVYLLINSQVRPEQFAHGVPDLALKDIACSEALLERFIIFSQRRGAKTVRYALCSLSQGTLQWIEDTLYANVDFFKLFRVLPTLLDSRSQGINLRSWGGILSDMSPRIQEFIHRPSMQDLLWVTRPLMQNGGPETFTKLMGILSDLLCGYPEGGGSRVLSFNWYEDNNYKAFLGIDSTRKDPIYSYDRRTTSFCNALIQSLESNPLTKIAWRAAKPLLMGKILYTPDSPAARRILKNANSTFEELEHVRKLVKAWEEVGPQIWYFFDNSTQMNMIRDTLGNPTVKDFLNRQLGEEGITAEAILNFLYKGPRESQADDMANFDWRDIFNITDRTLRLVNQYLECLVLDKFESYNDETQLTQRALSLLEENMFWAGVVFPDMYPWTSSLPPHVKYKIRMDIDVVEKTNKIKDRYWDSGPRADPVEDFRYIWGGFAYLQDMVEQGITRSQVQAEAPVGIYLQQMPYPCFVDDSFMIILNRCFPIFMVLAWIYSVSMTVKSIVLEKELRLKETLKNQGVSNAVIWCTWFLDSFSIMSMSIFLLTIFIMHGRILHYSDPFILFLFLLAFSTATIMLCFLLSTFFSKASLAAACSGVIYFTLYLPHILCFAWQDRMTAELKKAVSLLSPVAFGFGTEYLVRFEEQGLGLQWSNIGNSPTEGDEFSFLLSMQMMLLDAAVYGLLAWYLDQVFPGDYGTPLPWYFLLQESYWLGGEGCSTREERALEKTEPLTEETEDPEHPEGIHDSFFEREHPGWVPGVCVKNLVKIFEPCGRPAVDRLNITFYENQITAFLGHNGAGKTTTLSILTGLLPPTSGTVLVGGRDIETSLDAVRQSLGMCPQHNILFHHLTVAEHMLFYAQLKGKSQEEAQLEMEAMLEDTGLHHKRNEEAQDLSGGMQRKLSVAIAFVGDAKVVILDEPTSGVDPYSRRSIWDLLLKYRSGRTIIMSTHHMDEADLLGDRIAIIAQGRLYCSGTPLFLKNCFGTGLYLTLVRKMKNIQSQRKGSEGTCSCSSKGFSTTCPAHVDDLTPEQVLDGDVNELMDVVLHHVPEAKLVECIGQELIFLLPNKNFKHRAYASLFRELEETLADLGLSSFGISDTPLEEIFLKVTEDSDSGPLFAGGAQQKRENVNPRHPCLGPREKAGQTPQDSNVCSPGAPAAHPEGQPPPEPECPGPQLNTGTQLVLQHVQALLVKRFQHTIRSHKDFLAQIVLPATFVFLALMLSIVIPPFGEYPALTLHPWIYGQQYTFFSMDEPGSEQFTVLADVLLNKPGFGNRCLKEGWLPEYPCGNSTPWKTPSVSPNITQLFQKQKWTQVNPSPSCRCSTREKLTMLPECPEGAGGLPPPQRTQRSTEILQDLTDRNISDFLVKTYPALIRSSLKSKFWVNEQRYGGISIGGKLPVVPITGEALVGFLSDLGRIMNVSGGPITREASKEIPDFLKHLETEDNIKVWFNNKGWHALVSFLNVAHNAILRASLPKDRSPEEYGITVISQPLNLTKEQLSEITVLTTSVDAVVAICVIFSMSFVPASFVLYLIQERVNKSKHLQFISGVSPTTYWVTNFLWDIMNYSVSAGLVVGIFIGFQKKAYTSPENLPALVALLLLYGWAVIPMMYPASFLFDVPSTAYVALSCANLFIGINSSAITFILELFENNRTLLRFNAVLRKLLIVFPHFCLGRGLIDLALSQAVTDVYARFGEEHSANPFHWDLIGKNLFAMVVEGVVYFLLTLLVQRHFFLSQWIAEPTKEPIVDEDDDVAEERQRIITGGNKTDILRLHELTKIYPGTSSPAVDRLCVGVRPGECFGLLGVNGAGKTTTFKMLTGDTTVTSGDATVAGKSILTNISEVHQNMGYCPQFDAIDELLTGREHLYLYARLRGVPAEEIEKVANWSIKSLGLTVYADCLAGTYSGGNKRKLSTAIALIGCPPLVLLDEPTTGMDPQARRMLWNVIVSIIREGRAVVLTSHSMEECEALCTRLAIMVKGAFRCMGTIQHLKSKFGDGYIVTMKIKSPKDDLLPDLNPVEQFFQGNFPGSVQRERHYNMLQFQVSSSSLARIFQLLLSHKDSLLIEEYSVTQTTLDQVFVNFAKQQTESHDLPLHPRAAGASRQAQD
- log2 fold change [3]: 0.117
- log2 fold change [7]: -0.202
- log2 fold change (epoxomicin): -0.046
- log2 fold change [5]: -0.172
- log2 fold change [1]: -0.163
- log2 fold change (rosiglitazone): 0.015
- log2 fold change [2]: -0.087

Target: BRD8 isoform 2 (UniProt Q9H0E9)
- log2 fold change [3]: 0.036
- log2 fold change (volasertib): 0.025
- log2 fold change (epoxomicin): -0.105
- log2 fold change [5]: -0.045
- log2 fold change [1]: 0.219
- log2 fold change [4]: 0.432 (active)
- log2 fold change (rosiglitazone): -0.018
- log2 fold change [6]: 0.087
- log2 fold change [2]: -0.327

Target: ADAM15 (UniProt Q13444)
Sequence of UniProt Q13444 (Q13444 whole entry, looked up): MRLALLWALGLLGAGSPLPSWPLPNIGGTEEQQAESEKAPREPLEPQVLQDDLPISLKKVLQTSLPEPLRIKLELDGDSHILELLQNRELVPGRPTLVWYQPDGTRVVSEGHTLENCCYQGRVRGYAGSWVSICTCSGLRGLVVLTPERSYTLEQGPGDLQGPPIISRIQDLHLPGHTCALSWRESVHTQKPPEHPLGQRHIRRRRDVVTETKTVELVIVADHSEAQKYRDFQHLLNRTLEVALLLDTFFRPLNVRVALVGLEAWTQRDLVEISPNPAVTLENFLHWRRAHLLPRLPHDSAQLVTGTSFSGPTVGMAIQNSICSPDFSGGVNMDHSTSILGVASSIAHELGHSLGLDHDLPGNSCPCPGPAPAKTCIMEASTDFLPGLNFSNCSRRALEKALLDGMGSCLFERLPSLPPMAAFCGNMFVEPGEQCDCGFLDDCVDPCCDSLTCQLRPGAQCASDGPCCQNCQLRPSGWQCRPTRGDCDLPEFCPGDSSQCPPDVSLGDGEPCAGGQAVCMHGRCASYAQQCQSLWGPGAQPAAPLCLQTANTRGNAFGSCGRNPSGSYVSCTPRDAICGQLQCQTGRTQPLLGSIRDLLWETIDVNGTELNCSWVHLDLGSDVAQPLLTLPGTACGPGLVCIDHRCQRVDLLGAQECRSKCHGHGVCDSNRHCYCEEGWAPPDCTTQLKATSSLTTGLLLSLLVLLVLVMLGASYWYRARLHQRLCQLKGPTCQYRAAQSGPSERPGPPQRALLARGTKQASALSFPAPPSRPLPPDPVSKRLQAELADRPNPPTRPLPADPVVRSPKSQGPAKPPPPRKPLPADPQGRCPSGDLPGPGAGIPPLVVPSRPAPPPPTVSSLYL
- log2 fold change (volasertib): -0.103
- log2 fold change [7]: -0.02
- log2 fold change (epoxomicin): 0.034
- log2 fold change [5]: -0.177
- log2 fold change [1]: -0.001
- log2 fold change [4]: 0.066
- log2 fold change (rosiglitazone): -0.099
- log2 fold change [6]: -0.028
- log2 fold change [2]: -0.016

Target: ADD3 isoform 2 (UniProt Q9UEY8)
Sequence of UniProt Q9UEY8 (Q9UEY8 whole entry, looked up): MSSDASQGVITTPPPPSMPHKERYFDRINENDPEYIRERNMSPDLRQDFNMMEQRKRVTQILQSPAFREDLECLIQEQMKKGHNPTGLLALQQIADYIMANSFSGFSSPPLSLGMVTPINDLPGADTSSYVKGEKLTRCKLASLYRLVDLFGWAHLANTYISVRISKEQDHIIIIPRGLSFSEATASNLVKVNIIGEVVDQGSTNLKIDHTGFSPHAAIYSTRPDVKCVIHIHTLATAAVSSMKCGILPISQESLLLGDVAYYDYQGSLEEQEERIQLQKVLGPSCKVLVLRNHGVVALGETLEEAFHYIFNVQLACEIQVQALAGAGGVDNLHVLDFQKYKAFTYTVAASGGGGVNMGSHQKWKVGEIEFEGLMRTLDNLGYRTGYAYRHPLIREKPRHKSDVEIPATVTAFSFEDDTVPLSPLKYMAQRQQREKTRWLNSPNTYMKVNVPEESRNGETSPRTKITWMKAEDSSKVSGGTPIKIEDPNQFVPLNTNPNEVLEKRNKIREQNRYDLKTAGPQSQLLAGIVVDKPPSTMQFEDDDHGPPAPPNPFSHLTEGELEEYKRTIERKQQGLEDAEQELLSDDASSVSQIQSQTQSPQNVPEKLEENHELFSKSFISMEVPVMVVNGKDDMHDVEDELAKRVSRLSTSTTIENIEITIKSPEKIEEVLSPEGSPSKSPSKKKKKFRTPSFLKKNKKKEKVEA
- log2 fold change [3]: 0.021
- log2 fold change (volasertib): -0.037
- log2 fold change (epoxomicin): -0.022
- log2 fold change [1]: 0.066
- log2 fold change [4]: 0.036
- log2 fold change [6]: -0.093
- log2 fold change [2]: -0.128

Target: BRAF, A0A2R8Y8E0
- log2 fold change [7]: 0.047
- log2 fold change [5]: -0.078

Target: ARMC8 isoform 6 (UniProt Q8IUR7)
- log2 fold change [7]: 0.048
- log2 fold change [5]: -0.196
- log2 fold change [4]: 0.016
- log2 fold change (rosiglitazone): -0.004

Target: ADD2 isoform 9 (UniProt P35612)
- log2 fold change (volasertib): -0.1
- log2 fold change (rosiglitazone): 0.196

Target: ARFIP1 isoform 2 (UniProt P53367)
Sequence of UniProt P53367 (P53367 whole entry, looked up): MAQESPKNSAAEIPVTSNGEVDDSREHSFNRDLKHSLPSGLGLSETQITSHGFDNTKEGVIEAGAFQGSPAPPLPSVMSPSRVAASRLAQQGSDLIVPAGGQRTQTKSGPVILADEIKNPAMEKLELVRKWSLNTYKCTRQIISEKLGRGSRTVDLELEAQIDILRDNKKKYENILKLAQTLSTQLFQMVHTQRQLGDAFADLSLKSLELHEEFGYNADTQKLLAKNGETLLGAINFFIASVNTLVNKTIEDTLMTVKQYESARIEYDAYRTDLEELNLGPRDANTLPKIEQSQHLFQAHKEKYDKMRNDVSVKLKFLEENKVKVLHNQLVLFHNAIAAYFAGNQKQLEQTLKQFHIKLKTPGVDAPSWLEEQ
- log2 fold change (volasertib): -0.134
- log2 fold change [7]: 0.071
- log2 fold change (epoxomicin): -0.004
- log2 fold change [5]: -0.102
- log2 fold change [1]: 0.259
- log2 fold change (rosiglitazone): 0.088
- log2 fold change [6]: -0.124
- log2 fold change [2]: -0.512 (active)

Target: BRD2 isoform 2 (UniProt P25440)
- log2 fold change (volasertib): 1.76 (active)
- log2 fold change [5]: 0.104
- log2 fold change [1]: 0.486
- log2 fold change [4]: 0.115
- log2 fold change (rosiglitazone): 0.24
- log2 fold change [6]: -0.132
- log2 fold change [2]: 0.129

Target: BSCL2 isoform 4 (UniProt Q96G97)
- log2 fold change (volasertib): 0.072
- log2 fold change [7]: 0.093
- log2 fold change (epoxomicin): -0.05
- log2 fold change [5]: -0.004
- log2 fold change [1]: 0
- log2 fold change [4]: -0.006
- log2 fold change (rosiglitazone): -0.001
- log2 fold change [6]: -0.005
- log2 fold change [2]: -0.057

Target: ADAMTS5 (UniProt Q9UNA0)
- log2 fold change [3]: 0.011
- log2 fold change [7]: -0.211
- log2 fold change [5]: -0.092
- log2 fold change [1]: -0.16
- log2 fold change [4]: 0.045
- log2 fold change (rosiglitazone): -0.035
- log2 fold change [6]: -0.018
- log2 fold change [2]: -0.039

Target: BRMS1 (UniProt Q9HCU9)
Sequence of UniProt Q9HCU9 (Q9HCU9 whole entry, looked up): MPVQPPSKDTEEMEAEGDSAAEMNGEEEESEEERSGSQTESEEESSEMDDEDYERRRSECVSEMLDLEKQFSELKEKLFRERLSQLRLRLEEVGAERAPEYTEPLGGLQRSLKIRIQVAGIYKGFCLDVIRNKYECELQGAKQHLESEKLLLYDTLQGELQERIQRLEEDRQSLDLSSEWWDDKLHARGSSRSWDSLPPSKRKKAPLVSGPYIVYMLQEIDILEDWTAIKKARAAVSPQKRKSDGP
- log2 fold change [3]: -0.034
- log2 fold change (epoxomicin): -0.018
- log2 fold change [1]: 0.144
- log2 fold change [6]: -0.092
- log2 fold change [2]: -0.124

Target: ATF7 isoform 6 (UniProt P17544)
- log2 fold change (volasertib): -0.014
- log2 fold change [7]: 0.041
- log2 fold change (epoxomicin): -0.028
- log2 fold change [5]: 0.007
- log2 fold change [4]: 0.03
- log2 fold change (rosiglitazone): -0.011
- log2 fold change [6]: -0.06

Target: AUH (UniProt Q13825)
- log2 fold change [3]: 0.011
- log2 fold change (volasertib): 0.486 (active)
- log2 fold change [5]: -0.129
- log2 fold change [1]: -0.094
- log2 fold change [4]: 0.128
- log2 fold change (rosiglitazone): 0.021
- log2 fold change [6]: -0.183
- log2 fold change [2]: 0.086

Target: ABCA3 (UniProt Q99758)
- log2 fold change [3]: -0.155
- log2 fold change (volasertib): -0.093
- log2 fold change (epoxomicin): 0
- log2 fold change [5]: -0.035
- log2 fold change [1]: 0.168
- log2 fold change [4]: 0.108
- log2 fold change (rosiglitazone): -0.172
- log2 fold change [6]: -0.013
- log2 fold change [2]: -0.263

Target: ALKBH4 (UniProt Q9NXW9)
- log2 fold change [3]: -0.064
- log2 fold change (volasertib): -0.263
- log2 fold change (epoxomicin): 0.117
- log2 fold change [5]: -0.02
- log2 fold change [1]: -0.023
- log2 fold change [4]: 0.056
- log2 fold change (rosiglitazone): 0.037
- log2 fold change [6]: -0.077
- log2 fold change [2]: -0.082

Target: ATP6V0A1 (UniProt Q93050)
- log2 fold change (rosiglitazone): -0.082

Target: AIF1 (UniProt P55008)
- log2 fold change (volasertib): 0.047
- log2 fold change (epoxomicin): -0.727 (active)
- log2 fold change [5]: 0.078
- log2 fold change [4]: 0.01
- log2 fold change (rosiglitazone): -0.045

Target: ACSL6 isoform 1 (UniProt Q9UKU0)
- log2 fold change [7]: 0.08
- log2 fold change (epoxomicin): -0.159
- log2 fold change [5]: 0.01
- log2 fold change [1]: -0.014
- log2 fold change [4]: 0.149
- log2 fold change (rosiglitazone): -0.069
- log2 fold change [6]: -0.226
- log2 fold change [2]: -0.459 (active)

Target: AZI2 (UniProt Q9H6S1)
- log2 fold change [3]: -0.021
- log2 fold change [7]: -0.063
- log2 fold change [5]: -0.041
- log2 fold change [4]: 0.062
- log2 fold change (rosiglitazone): -0.001
